According to PubChem BioAssay AID504882 (Broad Institute, 2011):
Out of some 1,200 compounds screened, about 290 (24%) were called active. Roughly 9% stayed inconclusive and do not appear here. No rule for the calls is given here. These entries were drawn from the full list. Measured potencies and affinities stand elsewhere.

Assay: cytotoxicity in EBV lymphoblastoid cells, dose response, cytotoxicity control, cell-based, plate reader, cherry-picks, set 2 (AID 504882)
Details: EBV lymphoblastoid cells (LCL) viability; series mostly up to 19.5 µM
In the case of `O=C(N/N=C(/CC(=O)c1cccs1)C(F)(F)F)c1ccc(O)cc1`, the outcome is reported as “inactive”.
In the case of `CCC(C)[C@H](NC(=O)NCc1cccnc1)C(=O)OC` (some centres undefined), the outcome is reported as “inactive”.
For `Cc1cccc(C)c1NC(=O)CN(C)C(=O)c1ccc(-c2cccc(C(F)(F)F)c2)o1`, the outcome was “inactive”.
For `O=C(CN1C(=O)c2ccccc2S1(=O)=O)c1ccc(F)c(F)c1`, the outcome was “inactive”.
In the case of `COc1ccc(-n2c(SCC(=O)Nc3ccc4c(c3)OCO4)nc3c(c2=O)SCC3)cc1`, the outcome is reported as “inactive”.
With `Cc1ccnc(NC(=O)CCC(=O)c2cccs2)c1` the outcome was “inactive”.
In the case of `COc1ccc(C(=O)Nn2c(SCC(=O)NC3CCCCC3)nc3ccccc3c2=O)cc1`, the outcome is reported as “inactive”.
In the case of `NC(=O)CC(NC(=O)c1ccccc1)c1ccc(NC2CCN(Cc3ccccc3)CC2)c([N+](=O)[O-])c1` (centres undefined), the outcome is reported as “inactive”.
With `Cc1cccc(Cn2cc(SCC(=O)Nc3nccs3)c3ccccc32)c1` the outcome was “inactive”.
For `COC(=O)c1c(O)ccc(Oc2ccccc2)c1C(=O)OC`, the outcome was “inactive”.
For `COc1ccc2oc(C(=O)NCCc3ccccc3)c(C)c2c1`, the outcome was “inactive”.
For `COc1ccc(-n2c(SCC(=O)Nc3cc(C)on3)nc3c(c2=O)SCC3)cc1`, the outcome was “inactive”.
For `Cc1ccc(-n2ccc(=O)c(C(=O)Nc3ccc(S(=O)(=O)N4CCOCC4)cc3)n2)cc1`, the outcome was “inactive”.
For `O=C1c2ccccc2C(Nc2cccnc2)N1Cc1ccccc1` (centres undefined), the outcome was “inactive”.
For `COc1cc(C(=S)N2CCOCC2)cc(OC)c1OC(=O)c1ccc(F)cc1`, the outcome was “inactive”.
For `COc1cc(/C=N/NC(=O)c2cccc(S(=O)(=O)N3CCOCC3)c2)cc(OC)c1O`, the outcome was “inactive”.
For `O=C(NOCc1ccccc1)c1ccc(Cl)cc1Cl`, the outcome was “inactive”.
With `C[C@H]1C[C@H]2[C@@H]3CCC4=CC(=O)C=C[C@]4(C)[C@@]3(F)[C@@H](O)C[C@]2(C)[C@@]1(O)C(=O)CO` the outcome was “inactive”.
In the case of `CC1CCC(NC(=O)CC2Oc3ccccc3NC2=O)CC1` (centres undefined), the outcome is reported as “inactive”.
For `O=C1CN(C(=O)c2ccc(F)c(S(=O)(=O)N3CCOCC3)c2)c2ccccc2N1`, the outcome was “inactive”.
In the case of `CC(C)c1nnc(NC(=O)c2ccc(N3C(=O)CCC3=O)cc2)s1`, the outcome is reported as “inactive”.
In the case of `COc1cc2c(cc1OC)-c1cc(Nc3ccc4c(c3)OCCO4)nc(=O)n1CC2`, the outcome is reported as “inactive”.
In the case of `COc1cccc(C(=O)Nc2nc3ccccc3[nH]2)c1`, the outcome is reported as “inactive”.
For `CCCC(=O)NCCCc1nc2ccccc2[nH]1`, the outcome was “inactive”.
In the case of `COc1ccccc1C=NN=Cc1ccccc1O`, the outcome is reported as “inactive”.
In the case of `CCc1ccc(-c2nnn(CCC(=O)OC)n2)cc1`, the outcome is reported as “inactive”.
In the case of `COc1cccc(C(=O)CC(=O)C(=O)Nc2ccc(C)cc2Cl)c1`, the outcome is reported as “inactive”.
With `CCc1ccc(/C=C/C(=O)C2C(=O)c3ccccc3C2=O)cc1` the outcome was “inactive”.
For `O=C(OCc1ccccc1F)c1cc2ccccc2cc1O`, the outcome was “inactive”.
In the case of `CCS(=O)(=O)c1nnnn1-c1ccccc1S(C)(=O)=O`, the outcome is reported as “inactive”.
In the case of `C[C@H](NC(=O)N1CCn2c1nc1ccccc12)C(=O)NCC1CCCO1` (some centres undefined), the outcome is reported as “inactive”.
With `CCOC(=O)c1ccc(NC(=S)N2CCSC2c2ccc(OC)cc2)cc1` (centres undefined) the outcome was “inactive”.
With `COC(=O)c1[nH]c2cccc(C)c2c1NC(=O)CN1CCCc2ccccc21` the outcome was “inactive”.
In the case of `CC(C)(C)c1nc2c(s1)CCc1onc(-c3ccc(Br)cc3)c1-2`, the outcome is reported as “inactive”.
For `Cc1nc2sc(C(N)=O)c(N)c2c2c1CCCC2`, the outcome was “inactive”.
In the case of `O=C(Nc1ccc2c(c1)nc1n2CCSC1)c1ccco1`, the outcome is reported as “inactive”.
With `O=C(Nc1ccc(Cl)cc1)c1ccco1` the outcome was “inactive”.
For `CCOC(=O)C1=C(O)/C(=C/c2ccc(CNC(=O)C(=O)Nc3ccc(C)cc3)o2)N=C1C`, the outcome was “inactive”.
For `Nc1cc(=O)[nH]c(SCCSc2cc(Cl)ccc2Cl)n1`, the outcome was “inactive”.
In the case of `CC(C)(C)c1cc(C(=O)NNC(=O)Nc2cccc(Cl)c2)n(Cc2ccccc2)n1`, the outcome is reported as “inactive”.
In the case of `CC(=O)O[C@]1(C(C)=O)CC[C@H]2[C@@H]3C=C(C)C4=CC(=O)CC[C@@H]4[C@H]3CC[C@@]21C`, the outcome is reported as “inactive”.
With `O=C(O)c1ccccc1Nc1cccc(OCc2ccc3ccccc3n2)c1` the outcome was “inactive”.
With `c1ccc2c3c([nH]c2c1)C(C1CCCCC1)N(Cc1ncc[nH]1)CC3` (centres undefined) the outcome was “inactive”.
In the case of `O=C1c2ccccc2C(Nc2ccc(Cl)cc2)N1CCN1CCOCC1` (centres undefined), the outcome is reported as “inactive”.
For `Brc1ccc(-c2csc(N3CCCCCC3)n2)cc1`, the outcome was “inactive”.
For `COc1cc(/C=C2\SC(=S)N(NC(=O)c3ccncc3)C2=O)ccc1O`, the outcome was “inactive”.
For `CCc1nnc(NC(=O)c2cc(S(=O)(=O)N3CCN(CC)CC3)ccc2Cl)s1`, the outcome was “inactive”.
For `COc1cc2c(=O)n(CC3CCCO3)c(=O)n(CC(=O)Nc3cccc(Cl)c3)c2cc1OC` (centres undefined), the outcome was “inactive”.
In the case of `COc1ccc(NC(=O)N(CCN2CCCC2)Cc2cc3cc(OC)c(OC)cc3[nH]c2=O)cc1`, the outcome is reported as “inactive”.
With `Cc1cccc(C)c1NC(=O)CN(C)CC(=O)Nc1ccccc1Oc1ccccc1` the outcome was “inactive”.
With `Cc1ccc(C(=O)Nc2ccc3ncccc3c2)cc1` the outcome was “inactive”.
In the case of `O=C(O)c1c2c(nc3ccccc13)/C(=C/c1ccc(O)cc1)CC2`, the outcome is reported as “inactive”.
In the case of `CSc1nc(C)cc(C)c1C#N`, the outcome is reported as “inactive”.
With `CC1(C)CN(Cc2ccccc2)C(=O)[C@H]1CC(=O)Nc1ccccc1` the outcome was “inactive”.
In the case of `O=C(Cc1cccc2ccccc12)Nc1ccc(-c2cc3ccccc3oc2=O)cc1`, the outcome is reported as “inactive”.
With `NC(=O)c1sc2nccc(Nc3ccccc3)c2c1N` the outcome was “inactive”.
For `CCCCCC(=O)N1CCN(c2ccc(C(C)=O)cc2F)CC1`, the outcome was “inactive”.
For `COc1ccc(C(c2c(C)n(C)n(-c3ccccc3)c2=O)c2c(C)n(C)n(-c3ccccc3)c2=O)c(OC)c1OC`, the outcome was “inactive”.
In the case of `CC(C)C(=O)Nc1ccc(C(=O)N/N=C/c2cc(Br)cc(Br)c2O)cc1`, the outcome is reported as “inactive”.
With `CCSc1nc2ccc(OC)cc2cc1C#N` the outcome was “inactive”.
In the case of `COc1ccccc1C(=O)Nc1c[nH]c(=O)[nH]c1=O`, the outcome is reported as “inactive”.
In the case of `CN1OC[C@@H]2CN[C@H](c3ccc(-c4cc5ccccc5o4)cc3)C[C@@H]21`, the outcome is reported as “inactive”.
With `O=C(O)CN1C(=O)/C(=C\c2ccccc2OCc2ccc(Cl)cc2Cl)SC1=S` the outcome was “inactive”.
In the case of `COc1cc(/C=N/NC(=S)Nc2cccc(C(=O)O)c2)ccc1O`, the outcome is reported as “inactive”.
With `S=C(N/N=C/c1ccc2ncccc2c1)Nc1cccnc1` the outcome was “inactive”.
In the case of `OCCN(CCO)CC(O)COCCC12CC3CC(CC(C3)C1)C2` (centres undefined), the outcome is reported as “inactive”.
For `O=C(Nc1cnc2ccccn2c1=O)c1ccc(Cl)cc1Cl`, the outcome was “inactive”.
For `O=C(O)c1ccc(C=NN=C2c3ccccc3-c3ccccc32)cc1`, the outcome was “inactive”.
In the case of `CC(=O)c1ccc(N2CCN(c3ccnc4cc(Cl)ccc34)CC2)cc1`, the outcome is reported as “inactive”.
In the case of `Cc1cc(C)c2sc(NC(=O)C3CC3)nc2c1`, the outcome is reported as “inactive”.
In the case of `N#CC1=C(N)OC2=C(C(=O)CCC2)C12C(=O)N1CCCc3cccc2c31` (centres undefined), the outcome is reported as “inactive”.
In the case of `Clc1ccc(-n2ncc3c(N4CCCC4)ncnc32)cc1`, the outcome is reported as “inactive”.
With `COc1ccc(-c2csc3ncnc(Sc4nnnn4C)c23)cc1` the outcome was “inactive”.
For `Cc1ccsc1-c1nc(CSCC(=O)N2CCN(c3ccccc3)CC2)c(C)o1`, the outcome was “inactive”.
For `COc1cc(NC(=S)N2CCN(CCO)CC2)cc(OC)c1`, the outcome was “inactive”.
In the case of `COc1ccc2cc(C(N)=O)/c(=N\NC(=O)c3ccccc3)oc2c1`, the outcome is reported as “inactive”.
With `CCCN1C(=O)C2(SC(NC(C)=O)=NN2C(C)=O)c2cc(C)cc(C)c21` (centres undefined) the outcome was “inactive”.
For `c1ccc(-c2nnc(-c3ccccn3)s2)nc1`, the outcome was “inactive”.
With `Cc1cc(C)c(OCCn2ccnc2)c(C)c1` the outcome was “inactive”.
In the case of `COc1ccc(C=Cc2ccc3ccccc3n2)c(OC)c1`, the outcome is reported as “inactive”.
With `C[C@@]12C(=O)N(Cc3ccccc3)CC(=O)N1[C@H](/C=C/c1ccccc1)[C@@H]1C(=O)N(c3ccccc3)C(=O)[C@@H]12` the outcome was “inactive”.
For `CCOC(=O)N1CCC(n2c(=S)[nH]c3ccccc3c2=O)CC1`, the outcome was “inactive”.
For `O=C1CC(c2ccccc2)Oc2ccccc21` (centres undefined), the outcome was “inactive”.
With `C[C@@H](C(=O)Nc1ccc2c(c1)OCCO2)n1c(=O)[nH]c2ccccc2c1=O` the outcome was “inactive”.
For `CCCCOc1ccc2c(c1)/C(=C(\C(Cl)=C(Cl)Cl)[N+](=O)[O-])N2`, the outcome was “inactive”.
In the case of `Cc1ccc(-n2cc(C(=O)c3ccccc3O)cn2)cc1`, the outcome is reported as “inactive”.
In the case of `COc1ccc(OC)c(S(=O)(=O)NC(C)CCc2ccccc2)c1` (centres undefined), the outcome is reported as “inactive”.
In the case of `CC(C(=O)N=Nc1c(O)[nH]c2ccccc12)n1cnc2ccccc2c1=O` (centres undefined), the outcome is reported as “inactive”.
For `COc1ccc(Cl)cc1NC(=O)CN(C)S(=O)(=O)c1cccs1`, the outcome was “inactive”.
For `Cc1cc(C)cc(C(=O)NCCC(=O)NCc2cc(=O)n(C)c(=O)n2C)c1`, the outcome was “inactive”.
With `COc1ccc(S(=O)(=O)N2CCN(CC(=O)Nc3ccc(C)c(F)c3)CC2)cc1` the outcome was “inactive”.
In the case of `CCOC(=O)C1CCN(S(=O)(=O)Cc2ccccc2)C1=O` (centres undefined), the outcome is reported as “inactive”.
For `Cc1cc(C)c(S(=O)(=O)Nc2nnc(CC(C)C)s2)c(C)c1`, the outcome was “inactive”.
For `CC(=O)c1cc(C(=O)Nc2ccc(C(=O)O)cc2)oc1C`, the outcome was “inactive”.
In the case of `CCSc1nnc(NC(=O)CCn2c(=O)oc3ccccc32)s1`, the outcome is reported as “inactive”.
For `COC(=O)CCCC[C@@H]1SC[C@@H](NC(=O)OC)[C@@H]1NC(=O)OC`, the outcome was “inactive”.
In the case of `COC(=O)c1ccccc1NC(=O)CSc1nnnn1C`, the outcome is reported as “inactive”.
In the case of `COc1ccc(N2C3=[N+](CC2(C)O)c2ccccc2CC3)cc1` (centres undefined), the outcome is reported as “inactive”.
For `O=S(=O)(NC1c2cccc3cccc(c23)C1Sc1ncccn1)c1ccccc1` (centres undefined), the outcome was “inactive”.
For `COc1ccc(CNC(=O)COC(=O)[C@@H]2CCCN2C(=O)c2cccs2)cc1`, the outcome was “inactive”.
In the case of `S=C(NCC1CCCCC1)Nc1ccc(Oc2ccccc2)cc1`, the outcome is reported as “inactive”.
With `O=C(c1noc2c1CCCC2)N1CCCCC1` the outcome was “inactive”.
For `CCOc1ccc(NC(=O)c2cnsn2)cc1`, the outcome was “inactive”.
With `CCOC(=O)c1cn2nc(N3CCCCC3)ccc2n1` the outcome was “inactive”.
With `COC(=O)c1ccc2nc(-c3ccc4c(c3)OCO4)cn2c1` the outcome was “inactive”.
With `CCOc1cc(/C=C2/C(=N)N3N=C(CC)SC3=NC2=O)ccc1OC(=O)c1ccco1` the outcome was “inactive”.
With `COC(=O)c1ccc(CSc2nc3c(c(=O)n2-c2ccc(C)cc2)SCC3)o1` the outcome was “inactive”.
For `COC(=O)CSc1ncnc2c1sc1nc3c(cc12)COC(C)(C)C3`, the outcome was “inactive”.
With `CCOC(=O)CNC(=O)CSc1nnc(NC(=O)c2ccc(C)cc2)s1` the outcome was “inactive”.
